Results on 66 compounds are retold here after PubChem BioAssay AID504834 (National Center for Advancing Translational Sciences (NCATS), 2011).

The campaign covered roughly 320,000 compounds. About 22,000 (6.9%) were called active. Another 27% or so got no clear call; they are omitted. Calls come from the whole dose curve; as a rule, active = well fitted inhibition curve with a large enough effect; inconclusive = small, poorly fitted or top-dose-only effect, or another doubt; inactive = no such curve, though single readings can be large or run the other way. What follows is part of a selection rich in actives, with near analogues and random picks from the rest.
% is set by controls: 0 for no effect and ±100 for the full control effect; potency is the fitted concentration of half-maximal effect.

The nature of the assay: Primary qHTS for delayed death inhibitors of the malarial parasite plastid, 96 hour incubation. The settings on record: P. falciparum luciferase reporter growth; series mostly up to 28.7 µM; activity change, negative = inhibition: at the top concentration. The method in brief: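 Delayed-death screen, second-generation endpoint: infected erythrocytes, 2% hematocrit, 0.05% parasitemia final; 96 hours at 37 C, 5% CO2; luciferase detection reagent; luminescence decrease equals reduced growth.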
A general note: qHTS replaces the single test concentration by a dilution series.
Consider `O=c1[nH]c2ccc(S(=O)(=O)N3CCCC3)cc2[nH]1`, for which the “activity change, negative = inhibition” value is 35.6% (inactive).

Regarding `COc1ccc(CNC(=O)C(=O)NCC2OCCN2C(=O)c2ccc(OC)cc2)cc1` (stereo unspecified), the “activity change, negative = inhibition” value is -5.85% (inactive).

As to `CCOC(=O)c1cc2n(c1N)-c1ccccc1C2=O`, the “activity change, negative = inhibition” value is -2.58% (inactive).

For the compound `CCOC(=O)Cn1c(O)c(N=NC(=O)CNC(=O)Cc2ccccc2)c2ccccc21`, the “activity change, negative = inhibition” value was 18.9% (inactive).

Take `CCn1c(SCc2ccccc2)nc2cc(OC)c(OC)cc2c1=O`: the Potency is 2.94 µM (active).

Consider `C=CCn1c(N)c(C(=O)OCC(C)C)c2nc3ccccc3nc21`, for which the “activity change, negative = inhibition” value was 39.3% (inactive).

For the compound `COc1cc(NC(=O)CCS(=O)(=O)c2ccc3c(c2)oc(=O)n3C)cc(OC)c1`, the Potency was 1.47 µM (active).

Consider `O=C(Nc1nnc(SCc2c(Cl)cccc2Cl)s1)c1cccc([N+](=O)[O-])c1`, for which the “activity change, negative = inhibition” value is 1.35% (inactive).

Turning to `C=CCCC(=O)Nc1nc(C)c(-c2csc(Nc3ccc(Cl)cc3)n2)s1`, the Potency is 0.657 µM (active).

On to `O=C(c1ccco1)N1CCN=C1SCc1cccc(Cl)c1`, for which the Potency was 10.4 µM (active).

As to `Cc1cc(C)cc(NC(=O)N2CCCCCCC2)c1`, the “activity change, negative = inhibition” value is -12.7% (inactive).

Take `COc1ccc(NC(=O)C2COc3ccccc3O2)cc1` (stereo unspecified): the Potency was 1.17 µM (active).

Consider `COc1cccc(C(=O)NCCSc2ccc(Br)cc2)c1`, for which the “activity change, negative = inhibition” value is -24.1% (inactive).

Take `CN(C)c1ccc(C2Nc3ccccc3C(=O)N2NS(=O)(=O)c2ccccc2)cc1` (stereo unspecified): the “activity change, negative = inhibition” value is 7.21% (inactive).

On to `CC(C)C(=O)N1CC(=O)Nc2ccc(F)cc2C1c1ccc(F)cc1` (stereo unspecified), for which the “activity change, negative = inhibition” value was 17.2% (inactive).

Consider `Cc1ccc(CNC(=O)C(=O)c2cn(CC(=O)N3CCOCC3)c3ccccc23)cc1`, for which the “activity change, negative = inhibition” value was 41.8% (inactive).

In the case of `CCn1c(SCC(=O)Nc2ccc3c(c2)OCCO3)nc2c(c1=O)SC(C)C2` (stereo unspecified), the “activity change, negative = inhibition” value is 6.59% (inactive).

With `COC(=O)CN1C(C)=Nc2ccc(Br)cc2C1c1ccccc1` (stereo unspecified), the “activity change, negative = inhibition” value is -2.01% (inactive).

On to `O=C(O)c1cc(S(=O)(=O)NC2CCCc3ccccc32)ccc1O` (stereo unspecified), for which the “activity change, negative = inhibition” value was 5.45% (inactive).

Take `Cn1nnnc1SCC(=O)Nc1ccccc1C(=O)NC1CC1`: the “activity change, negative = inhibition” value was 11.2% (inactive).

For the compound `Cc1ccc2c(c1)C1CN(C)CCC1N2C(=O)Cn1nnc(-c2ccccc2F)n1` (stereo unspecified), the “activity change, negative = inhibition” value was 27.2% (inactive).

In the case of `C[C@]12CC[C@@H]3c4ccc(O)cc4C[C@@H](CCCCCCCCCS(=O)CCCC(F)(F)C(F)(F)F)C3[C@@H]1CC[C@@H]2O` (stereo partly specified), the Potency is 6.01 µM (active).

As for `FC(F)(F)C1CCCN(c2nsc3ccccc23)C1` (stereo unspecified), the “activity change, negative = inhibition” value is -53.7% (inactive).

As to `CCn1c(Cc2ccccc2)nnc1SCc1nc2ccccc2c(=O)[nH]1`, the “activity change, negative = inhibition” value was 9.46% (inactive).

Regarding `Cc1cc(=O)[nH]c2nnnn12`, the “activity change, negative = inhibition” value is 26% (inactive).

Take `Cc1cccc(NC(=O)Cn2c(=O)n(Cc3ccccc3)c(=O)c3c(C)c(C)sc32)c1`: the Potency is 14.7 µM (active).

Take `CS(=O)(=O)c1ccc(-c2nnn(CC(=O)Nc3ccc4c(c3)OCCO4)n2)cc1`: the “activity change, negative = inhibition” value was 19.7% (inactive).

Turning to `O=C(CSc1nc2ccccc2[nH]1)N/N=C/C=C\c1ccccc1[N+](=O)[O-]`, the “activity change, negative = inhibition” value was -5.62% (inactive).

On to `COc1ccc([C@H]2CC(=O)C=C(c3ccc(OC(F)(F)F)cc3)C2)cc1OC`, for which the Potency is 11.7 µM (active).

On to `O=C(CS(=O)(=O)c1cn(Cc2cccc(F)c2)c2ccccc12)N1CCCCC1`, for which the “activity change, negative = inhibition” value was 94.6% (inactive).

Regarding `NS(=O)(=O)c1ccc(CNC(=O)c2cccc(Oc3ccccc3)c2)cc1`, the “activity change, negative = inhibition” value was 4.38% (inactive).

Consider `COc1ccc(-n2nc(C(=O)Nc3cc(OC)c(OC)c(OC)c3)c3ccccc3c2=O)c(OC)c1`, for which the Potency was 8.28 µM (active).

Regarding `CCN(CC)c1ccc(NC(=O)CN2C(=O)NC3(CCc4ccccc43)C2=O)cc1` (stereo unspecified), the “activity change, negative = inhibition” value is 29.7% (inactive).

As for `CC1CCN(C(=O)c2cccc(S(=O)(=O)N3CCCc4ccccc43)c2)CC1`, the “activity change, negative = inhibition” value was -9.51% (inactive).

`O=C(CS(=O)(=O)c1cn(Cc2ccc(Cl)cc2)c2ccccc12)N1CCOCC1`: the Potency is 8.28 µM (active).

As to `CCCCCCC(=O)Nc1nc(C)c(-c2csc(Nc3cccc(OC)c3)n2)s1`, the Potency is 7.38 µM (active).

For the compound `Oc1ccccc1CNc1ncc(Br)cc1Br`, the Potency is 13.1 µM (active).

Regarding `O=C(O)Cc1csc(NC(=O)CSc2nnnn2-c2ccc(O)cc2)n1`, the “activity change, negative = inhibition” value was 19.6% (inactive).

For the compound `O=C(NCCCn1ccnc1)/C(=C\c1ccccc1F)NC(=O)c1ccccc1`, the “activity change, negative = inhibition” value is 22.2% (inactive).

On to `Cc1nn(-c2ccccc2)c(C)c1/C=N/NC(=O)CSc1nc2ccccc2c(=O)n1-c1ccccc1`, for which the “activity change, negative = inhibition” value is -19.8% (inactive).

Consider `Cc1ccc2c(c1)C(c1ccccc1)N(C(=O)c1ccc(F)cc1)CC(=O)N2` (stereo unspecified), for which the “activity change, negative = inhibition” value was 24.6% (inactive).

On to `CCSCc1nc(N)nc(NCCc2ccccc2)n1`, for which the “activity change, negative = inhibition” value was 0% (inactive).

On to `Cc1ccc(NC(=O)CCNS(=O)(=O)c2ccc3c(c2)oc(=O)n3C)cc1C`, for which the “activity change, negative = inhibition” value was 14.7% (inactive).

`Cc1nc2ccccc2c(=O)n1-c1ccc(NS(=O)(=O)c2ccc(F)cc2F)cc1`: the “activity change, negative = inhibition” value is 17.4% (inactive).

On to `Cc1cnc(C(=O)N2CCCC(N3CCN(c4ccccc4F)CC3)C2)cn1` (stereo unspecified), for which the “activity change, negative = inhibition” value was -0.336% (inactive).

For the compound `O=C(Nc1nc2ccccc2s1)c1ccc2c(c1)OCO2`, the “activity change, negative = inhibition” value is 31.4% (inactive).

For `CC1Cc2nc(SCC(=O)Nc3ccccc3F)n(C)c(=O)c2S1` (stereo unspecified), the “activity change, negative = inhibition” value is 27.8% (inactive).

Consider `CS(=O)(=O)N(CC(=O)Nc1ccc(F)cc1)C1CCCCC1`, for which the “activity change, negative = inhibition” value is 19.4% (inactive).

On to `Cn1c(=O)oc2cc(S(=O)(=O)N3CCC(C(=O)Nc4ccc(OC(F)(F)F)cc4)CC3)ccc21`, for which the “activity change, negative = inhibition” value was 37.5% (inactive).

`CCCCn1c(N)c(N(CC(C)C)C(=O)c2cccc(S(=O)(=O)N3CC(C)OC(C)C3)c2)c(=O)[nH]c1=O` (stereo unspecified): the “activity change, negative = inhibition” value is -20.2% (inactive).

For `Nc1c(N(CCO)C(=O)C2CCCCC2)c(=O)[nH]c(=O)n1Cc1ccccc1`, the “activity change, negative = inhibition” value was -15.8% (inactive).

With `CCOC(=O)N1CCN(S(=O)(=O)c2ccc(Br)cc2)CC1`, the “activity change, negative = inhibition” value is -3.72% (inactive).

For `CC1CCCN(CC(O)COCc2ccccc2)C1` (stereo unspecified), the “activity change, negative = inhibition” value is 33.6% (inactive).

Take `CCN(CC(=O)NCCc1ccccc1)S(=O)(=O)c1ccc(C)cc1`: the “activity change, negative = inhibition” value was 4.36% (inactive).

As for `O=C(COC(=O)CNS(=O)(=O)c1ccc(F)c(F)c1F)NC1CCCC1`, the “activity change, negative = inhibition” value is 15% (inactive).

As for `CCCOP(=O)(c1ccc(N(C)C)cc1)C(O)c1cc(OC)c(OC)c(OC)c1` (stereo unspecified), the Potency was 10.4 µM (active).

As to `CCCCn1c(N)c(N(CCOC)C(=O)c2cccc(S(=O)(=O)N3CCCCC3)c2)c(=O)[nH]c1=O`, the “activity change, negative = inhibition” value is -0.352% (inactive).

In the case of `COc1ccc(NC(=O)NNC(=O)COc2cc(C)c(Cl)c(C)c2)c(OC)c1`, the “activity change, negative = inhibition” value was 15.4% (inactive).

As to `CCn1c(SCC(=O)NC2CC2)nnc1-c1ccccn1`, the “activity change, negative = inhibition” value was 1.07% (inactive).

Take `COCCn1c(SCC(=O)Nc2cc(OC)ccc2OC)nc2c(c1=O)SC(C)C2` (stereo unspecified): the “activity change, negative = inhibition” value is -29.5% (inactive).

For the compound `CC(Sc1ncnc2c1cnn2-c1ccccc1)C(=O)Nc1ccc(N2CCOCC2)cc1` (stereo unspecified), the “activity change, negative = inhibition” value was 52.5% (inactive).

In the case of `Cc1ccc(CNC(=O)c2c(-c3ccccc3)noc2C)cc1`, the “activity change, negative = inhibition” value was 1.58% (inactive).

As for `O=C1c2ccccc2C(=O)C1c1ccccc1F`, the “activity change, negative = inhibition” value was -0.389% (inactive).

For `Cc1ccc(S(=O)(=O)N(C)C)cc1NC(=O)C1Cc2ccccc2CN1C(=O)c1ccco1` (stereo unspecified), the “activity change, negative = inhibition” value was -21.9% (inactive).

With `CCOC(=O)Nc1sc(C(=O)N(C)C)c(C)c1C(=O)OCC`, the “activity change, negative = inhibition” value is 207% (inactive).

Consider `O=C(CCNS(=O)(=O)c1ccc(Br)s1)NCc1ccccc1Cl`, for which the “activity change, negative = inhibition” value is 3.9% (inactive).
